Results published in PubChem BioAssay AID1851 (National Center for Advancing Translational Sciences (NCATS), 2009).
“And” between values parts separate entries of the source, which are not always exact repeats. Identical values can stand only once. About 5,100 (32%) of roughly 16,000 compounds were called active. Not shown: some 25% with an inconclusive outcome. The call rests on the fitted dose curve; in most records, active means well fitted curve in the direction sought with a large enough effect; inconclusive means small, poorly fitted or top-dose-only effect, or effect the other way; inactive means no such curve, though single readings can be large or run the other way. The list shows a part of the results.

target: Cytochrome P450 3A4 (Homo sapiens) (UniProt P08684); assay: Cytochrome panel assay with activity outcomes; conditions: recombinant CYP, pro-luciferin dealkylation, luminescence, p450-cyp3a4; series mostly up to 57.1 µM
Sequence (P08684 whole entry, looked up): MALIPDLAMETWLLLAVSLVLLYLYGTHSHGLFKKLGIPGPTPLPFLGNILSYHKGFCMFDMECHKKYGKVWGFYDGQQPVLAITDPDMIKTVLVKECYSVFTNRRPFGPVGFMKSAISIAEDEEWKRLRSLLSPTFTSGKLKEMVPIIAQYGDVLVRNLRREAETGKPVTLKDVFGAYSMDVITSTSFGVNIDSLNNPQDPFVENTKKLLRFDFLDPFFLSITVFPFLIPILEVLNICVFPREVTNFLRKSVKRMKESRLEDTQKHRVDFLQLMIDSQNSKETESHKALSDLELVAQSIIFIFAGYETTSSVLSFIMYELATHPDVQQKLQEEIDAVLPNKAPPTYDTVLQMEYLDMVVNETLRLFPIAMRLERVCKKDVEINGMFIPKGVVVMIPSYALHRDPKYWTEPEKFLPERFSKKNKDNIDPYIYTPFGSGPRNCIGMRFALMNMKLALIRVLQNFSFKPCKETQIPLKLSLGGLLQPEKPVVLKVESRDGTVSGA
On the % scale 0 is the no-effect control and ±100 the full control effect.

AC50, active:
O=C1/C(=C/c2cccnc2)SC(=S)N1Cc1ccco1 1 µM
Cc1cc(C)cc(N(CC(=O)NCCSc2ccccn2)S(=O)(=O)c2ccccc2)c1 3.98 µM
c1ccc(SCCc2ccncc2)cc1 2.51 µM
Cc1cnc(NC(=O)CCCc2nc3ccccc3s2)s1 2 µM
CCOc1ccc(C(C)=O)cc1N1C(=O)C2C3C=CC(C3=C(C)C)C2C1=O (stereo not drawn) 11.2 µM
CN(C)Cc1ccccc1-c1nc(NCc2ccccc2)c2ccccc2n1 12.6 µM
COc1ccc(-n2c(=O)c(-c3cccc(F)c3)nc3cncnc32)cc1 20 µM
COc1ccccc1CNc1cc(-c2ccoc2)ncn1 15.8 µM
CC(C)CC1CC(=O)OC1(C)C(=O)CSc1nc2ccccc2s1 (stereo not drawn) 15.8 µM
CSc1ccc(C#N)cc1NC(=O)c1cccc(Cl)c1 25.1 µM
COc1ccc2nc(NC(=O)C3CCN(S(=O)(=O)c4cccc5nsnc45)CC3)sc2c1 14.1 µM
O=S(=O)(N/N=C\C=C\c1ccccc1)c1ccc(Br)cc1 14.1 µM
c1ccc(Nc2nc(-c3ccc4c(c3)OCO4)nc3ccccc23)cc1 5.01 µM
COc1ccc2[nH]cc(CCNc3cc(-c4ccccc4C(F)(F)F)ncn3)c2c1 5.01 µM
Cc1ccc2nc(C3CCCN(C(=S)Nc4ccccc4C)C3)[nH]c2c1 (stereo not drawn) 6.31 µM
COc1ccc(-c2cnnn2-c2ccc(NC(=O)c3ccco3)cc2)cc1OC 1 µM
CCOC(=O)c1sc(=N)n(-c2ccc(OC)cc2)c1C 7.08 µM
C[N+]1(C)CCc2cc3c(cc2[C@@H]1[C@@H]1C(=O)Oc2c1ccc1c2OCO1)OCO3 12.6 µM and 15.8 µM
COC(=O)C1C(=O)C2=C(CC1C)NC(=O)CC2c1cccc(C)c1 (stereo not drawn) 14.1 µM
COc1ccc(-n2c(=O)c(CCc3ccccc3)nc3cnc(N4CCOCC4)nc32)cc1 12.6 µM
COc1ccc(O[C@H]2C=C[C@@H](c3ccccc3)O[C@H]2COC(=O)CC/C(C)=N\O[C@@H](C)CN2CCCc3nc(C)c(C)cc32)cc1 3.16 µM
CCCc1nnc(SCC(=O)N2CCCCC2)n1CC1CCCO1 (stereo not drawn) 15.8 µM
Cc1nn(C(C)C(=O)Nc2ccc(Cl)cn2)c(C)c1[N+](=O)[O-] (stereo not drawn) 15.8 µM
COc1ccc2[nH]cc(CCNc3ccnc(-c4ccoc4)n3)c2c1 3.16 µM
COc1cc2nc3c(c([Si](C)(C)C(C)(C)C)c2cc1OC)Cn1c-3cccc1=O 3.98 µM
Cc1ccc(O)c(C(=O)c2cc(C#N)c(=O)n(-c3c(C)n(C)n(-c4ccccc4)c3=O)c2)c1 5.62 µM
COc1ccc(CNc2nc(-c3c(C)noc3C)nc3ccccc23)c(OC)c1 2.51 µM
CS(=O)(=O)N1N=C(c2ccc(Br)cc2)CC1c1ccc2c(c1)OCO2 (stereo not drawn) 1.78 µM
CC(C)(C(=O)c1cccnc1)c1cccnc1 1.26 µM
Cc1cc(C)c(NC(=O)C[C@H](CC(=O)O)c2cccc3ccccc23)c(C(=O)N2CCC3(CCCC3)CC2)c1 15.8 µM
O=C(CCS(=O)(=O)c1cccs1)N1CCN(c2ccc(F)cc2)CC1 12.6 µM
O=C(Nc1ccc(N2CCCCC2)cc1)c1cncc(Br)c1 1.41 µM
COc1ccccc1CN1CC[C@@]2(CCCN(C(=O)c3cccn3C)C2)C1 12.6 µM
COc1ccc(C(=O)N2CCC3(CC2)CN(C(=O)Nc2cccc(C#N)c2)C3)cc1 15.8 µM
CCC(C)(C(=O)NC1CCCC1)N(C(=O)c1ccccn1)c1ccccc1 (stereo not drawn) 5.01 µM
COc1ccc(S(=O)(=O)N2CCN(CC(=O)Nc3cc(OC)cc(OC)c3)CC2)cc1 3.98 µM
CCn1c(SCc2cccc(C)c2)nnc1-c1ccc(C)cc1 8.91 µM
CN(C)C(=O)c1ccc(-c2ccc3ncnc(NCc4ccccc4)c3c2)cc1 15.8 µM

AC50, inactive:
O=C(c1ccccc1)c1ccc2n1CC[C@H]2C(=O)O
C(/C=C/c1ccco1)=N/N1CCN(c2ccccc2)CC1
COCCN1CN=C(Nc2nc3ccccc3o2)NC1
CCc1cc2c(=O)[nH]cnc2s1
CCOCc1cnc(C)nc1NCC(=O)c1c(C)[nH]c2ccccc12
Nc1ccc(S(=O)(=O)Nc2ccc(Cl)nn2)cc1
CSC(N)=NCCC[C@@H](N)C(=O)O
CC1(O)c2ccccc2C(=O)N1CCc1ccccc1F (stereo not drawn)
CCN(CC)C(=O)CSc1nnc(C2CCCCC2)o1
Brc1ccc(-c2csc(N3CCC(c4ccccc4)C3)n2)cc1 (stereo not drawn)
CN(C)CCN1C(=O)C(O)=C(C(=O)c2cc3ccccc3o2)C1c1ccccn1 (stereo not drawn)
CC1(C)CCC(NC(=O)[C@H](N)CCC(=O)O)CC1
CC#CCCCC(=O)Nc1ccc(C(=O)O)cc1
Cc1cc2c(ncn2Cc2ccccc2)c([N+](=O)[O-])c1C
COC(=O)C(C)(C(=O)OC)c1ccc([N+](=O)[O-])cn1
C[C@H](NC[C@H](O)CP(=O)(O)Cc1ccccc1)c1ccc(Cl)c(Cl)c1
CC(=O)ON(C(C)=O)S(=O)(=O)c1ccc(Cl)cc1
COc1ccc(C(=O)N2CCC3(CCN(Cc4ccccc4OC)CC3)CC2)cc1
Cc1nc2cnc(N(C)C)nc2n(-c2ccccc2)c1=O
COc1cccc(/C=N/NC(=O)c2nc(-c3ccccc3)cc(-c3ccccc3)n2)c1
O=C(O)[C@H]1CCCNC1
COc1ccccc1OC[C@H](O)COC(N)=O
COC(=O)c1sccc1NC(=O)c1cc(-c2ccc(C)cc2)nc2ccccc12
CCOc1ccc(-n2c(SCC(=O)Nc3ccc4c(c3)OCCO4)nc3c(c2=O)SCC3)cc1
O=C(NCCCN1CCOCC1)c1cc(C(=O)C2CC2)c[nH]1
Cc1cc(C)c[n+](CC(=O)c2cc3ccccc3oc2=O)c1
CCCCn1nnnc1SCC(=O)N1CCCC1
Cc1ccc(C(CC(N)=O)c2ccco2)cc1 (stereo not drawn)
Cc1noc2ncnc(Oc3ccc4ccccc4c3)c12
CC(=O)C1C(c2ccccc2OC(F)F)NC(=O)NC1(O)C(F)(F)F (stereo not drawn)
CCOC(=O)CSC1=NC(=O)/C(=C\c2ccc(Cl)cc2)S1

activity, negative = inhibition, inactive:
CN1CCN(C(=O)c2ccc(COc3ccc(C(C)(C)C)cc3)o2)CC1 -9.09% [at 2.29 µM]
COc1ccc(OC)c(-c2cc(C(=O)O)c3cc4ccccc4cc3n2)c1 6% [at 11.4 µM]
CCOC(=S)SCC(=O)O -14.7% [at 11.4 µM]
CCCCOC(=O)Nc1ccccc1C(=O)OC 20.6% [at 11.4 µM]
O=C(O)c1ccc([N+](=O)[O-])c(P(=O)(O)O)c1 -2.76% [at 11.4 µM]
c1ccc2c(c1)c1ccccc1n2Cn1c2ccccc2c2ccccc21 -21.4% [at 11.4 µM]
Cc1ccc(S(=O)(=O)NC(=O)NN2C[C@H]3CCC[C@@H]3C2)cc1 10.8% [at 25.6 µM]
c1ccc(C[n+]2cccc(-c3cc4ccccc4[nH]3)c2)cc1 -7.36% [at 11.4 µM]
O=C(O)COc1c(Cl)cc(Cl)c2cccnc12 -9.36% [at 11.4 µM]
COc1cc(NC(=O)COC(=O)c2nc3nc(C)cc(C)n3n2)cc(OC)c1 20% [at 2.29 µM]
COC(=O)c1ccc(Cl)c(NC(=O)c2ccc(-c3ccccc3)cc2)c1 0.213% [at 2.29 µM]
C=C1c2cccc(O)c2C(O)=C2C(=O)[C@@]3(O)C(O)=C(C(N)=O)C(=O)[C@@H](N(C)C)[C@@H]3[C@@H](O)[C@H]12 -10.9% [at 25.6 µM]
Nc1nc2ncc(CNc3ccc(C(=O)N[C@@H](CCC(=O)O)C(=O)O)cc3)nc2c(=O)[nH]1 -24.6% [at 25.6 µM]
CCN(CCO)C[C@H]1CCC[C@H]2CCCC[C@@H]21 -20% [at 11.4 µM]
Cc1nc2ccccc2nc1SCC(=O)N1CCC(C)CC1 3.87% [at 2.29 µM]
Nc1ccc(S(=O)(=O)NCCS(=O)(=O)O)cc1 -0.993% [at 11.4 µM]
O=C(CON1C(=O)c2ccccc2C1=O)c1ccccc1 -17.5% [at 11.4 µM]
C=CCn1c(SCC)nc2sc3c(c2c1=O)CCc1ccccc1-3 -8.25% [at 2.29 µM]
O=[N+]([O-])c1ccc(NN=C2c3ccccc3Cc3ccccc32)c([N+](=O)[O-])c1 -5.06% [at 11.4 µM]
O=C(NNC(=O)c1cccnc1)Nc1cccc2ccccc12 14.6% [at 0.457 µM]
CS[C@@H](CC(=O)O)C(=O)O -17% [at 11.4 µM]
CCOc1c2ccc(C(=O)NCc3ccc(OC(F)(F)F)cc3)cc2nn1CC -2.81% [at 2.29 µM]
CCCc1nnc(NC(=O)CCC(=O)NCc2ccccc2OC)s1 2.33% [at 2.29 µM]
O=C(O)c1ccccc1OP(=O)(O)O -3.92% [at 25.6 µM]
